Screening results deposited in PubChem BioAssay by Broad Institute.
miR122 inh = miR-122 sensor activation; activation, % at 12.5 µM; 0.14% of 340,000 active; Huh7 psiCHECK-miR122 Renilla luciferase sensor, 48 h;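 active = mean activation of 30% or more, with every replicate also reaching 30%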;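 also: 0% = median of neutral control wells and 100% = median of positive control wells; higher luciferase signal means stronger suppression of miR-122 activity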
* hit, by the source's call. The sample as a whole holds a higher share of hits than the screen did.

SMILES | miR122 inh
CNC[C@H]1Oc2cc(C#CC3CCCCC3)ccc2S(=O)(=O)N([C@H](C)CO)C[C@@H]1C | 42*
COc1ccccc1C#Cc1cnc2c(c1)C(=O)N([C@H](C)CO)C[C@H](C)[C@@H](CN(C)C(=O)c1ccc3c(c1)OCO3)O2 | 35*
C[C@@H]1CN([C@@H](C)CO)C(=O)Cc2cc(NC(=O)Nc3ccc(C(F)(F)F)cc3)ccc2O[C@@H]1CN(C)C(=O)Nc1cccc2ccccc12 | -265
C[C@@H]1CN([C@H](C)CO)C(=O)c2cc(C#CC3(O)CCCC3)cnc2O[C@@H]1CN(C)Cc1cncnc1 | 2
CCC(=O)N(C)C[C@H]1Oc2ncc(C#Cc3ccc(OC)cc3)cc2C(=O)N([C@H](C)CO)C[C@H]1C | -4
O=C(Nc1ccccc1F)N1C[C@H]2[C@@H](c3ccccc31)[C@@H](CO)N2C(=O)c1ccc(F)cc1 | -240
C[C@H]1CN([C@@H](C)CO)S(=O)(=O)c2ccc(-c3ccncc3)cc2O[C@H]1CN(C)C(=O)C1CC1 | 4
C[C@H]1CN([C@@H](C)CO)C(=O)c2cc(-c3ccc(F)cc3)cnc2O[C@H]1CN(C)C(=O)c1cccnc1 | 5
Cc1noc(C)c1NC(=O)N(C)C[C@H]1Oc2ncc(C#CCC(C)C)cc2C(=O)N([C@H](C)CO)C[C@H]1C | 1
C[C@H](CO)N1C[C@H](C)[C@@H](CN(C)Cc2ccc3c(c2)OCO3)Oc2c(NC(=O)C3CC3)cccc2C1=O | -92
C[C@H]1CN([C@@H](C)CO)C(=O)c2cc(/C=C/c3ccccc3)cnc2O[C@@H]1CN(C)C(=O)Cc1ccccn1 | 7
C[C@H](CO)N1C[C@H](C)[C@H](CN(C)C(=O)Cc2ccncc2)Oc2ncc(C#CCN(C)C)cc2C1=O | -6
C=CCc1ccccc1OCC(O)CN1CCN(CCN2C(=O)c3cccc4cccc(c34)C2=O)CC1 (configuration not stated) | 46*
C[C@@H]1CN([C@@H](C)CO)S(=O)(=O)c2ccc(-c3cncnc3)cc2O[C@H]1CN(C)C(=O)Cc1ccncc1 | 3
CO[C@H]1CN(C)C(=O)c2cc(NC(=O)C3CCOCC3)ccc2OC[C@H](C)N(C)C[C@@H]1C | 1
C[C@H](CO)N1C[C@H](C)[C@@H](CN(C)Cc2ccccn2)Oc2ncc(-c3ccc(F)cc3)cc2C1=O | 0
C[C@H](CO)N1C[C@H](C)[C@H](CN(C)S(=O)(=O)c2ccc(Cl)cc2)Oc2ccc(NC(=O)Nc3ccc(C(F)(F)F)cc3)cc2CC1=O | -94
C=CCNC(=S)NNC(=O)c1cccn(Cc2ccc(Cl)c(Cl)c2)c1=O | 71*
Cc1ccc(S(=O)(=O)N(C)C[C@@H]2Oc3cc(-c4cccc(F)c4)ccc3S(=O)(=O)N([C@H](C)CO)C[C@@H]2C)cc1 | 3
CO[C@@H]1CN(C)C(=O)c2ccc(NC(=O)c3ccc(Oc4ccccc4)cc3)cc2OC[C@H](C)NC[C@@H]1C | 37*
C[C@H](CO)N1C[C@H](C)[C@@H](CN(C)C(=O)CN(C)C)Oc2ncc(C#C[C@@H](C)O)cc2C1=O | 6
C[C@H]1CN([C@@H](C)CO)C(=O)c2cc(-c3ccc(C(=O)N(C)C)cc3)cnc2O[C@@H]1CN(C)Cc1ccc(C(=O)O)cc1 | 3
C[C@@H]1CN([C@@H](C)CO)C(=O)c2cc(-c3cccc(F)c3)cnc2O[C@@H]1CN(C)Cc1cncnc1 | -43
CCCNC(=O)N(C)C[C@@H]1Oc2ncc(C#C[C@@H](C)O)cc2C(=O)N([C@H](C)CO)C[C@H]1C | 3
N=c1c2c(-c3ccccc3)c(-c3ccccc3)n(Cc3ccco3)c2ncn1CCO | 43*
SMILES | miR122 inh
COc1cccc(-c2cnc3c(c2)C(=O)N([C@H](C)CO)C[C@H](C)[C@H](CN(C)Cc2cccnc2)O3)c1 | -4
COc1cccc(C#Cc2ccc3c(c2)O[C@@H](CN(C)C(C)=O)[C@@H](C)CN([C@@H](C)CO)S3(=O)=O)c1 | -4
CCCNC(=O)N(C)C[C@H]1Oc2cc(C#Cc3ccccn3)ccc2S(=O)(=O)N([C@H](C)CO)C[C@H]1C | 7
COCC(=O)Nc1ccc2c(c1)C(=O)N(C)C[C@@H](OC)[C@H](C)CN(C(=O)COC)[C@H](C)CO2 | -2
COCCNC(=O)C[C@@H]1CC[C@H]2[C@@H](COc3ccc(NC(C)=O)cc3C(=O)N2C)O1 | -183
CCCNC(=O)N(C)C[C@@H]1Oc2cc(C#CCOC)ccc2S(=O)(=O)N([C@@H](C)CO)C[C@@H]1C | 7
C[C@@H]1CN([C@H](C)CO)S(=O)(=O)c2ccc(C#CC3CCCC3)cc2O[C@@H]1CN(C)CC1CC1 | -6
COc1ccc(S(=O)(=O)N(C)C[C@H]2Oc3ccc(NC(=O)Cc4ccccc4)cc3C(=O)N([C@H](C)CO)C[C@H]2C)cc1 | -108
CC(C)NC(=O)Nc1ccc2c(c1)C(=O)N(C)[C@@H]1CC[C@H](CC(=O)NCC(F)(F)F)O[C@H]1CO2 | 37*
C[C@@H]1CN([C@@H](C)CO)C(=O)c2cc(C#Cc3ccccn3)cnc2O[C@@H]1CN(C)CC1CCOCC1 | 2
Cc1ccc(S(=O)(=O)Nc2ccc3c(c2)C(=O)N(C)[C@@H]2CC[C@H](CC(=O)NCCc4ccncc4)O[C@@H]2CO3)cc1 | 45*
Cc1ccc(-c2cnc3c(c2)C(=O)N([C@@H](C)CO)C[C@@H](C)[C@@H](CN(C)C(=O)Cc2ccncc2)O3)cc1 | 10
